PubChem BioAssay AID651612 (The Scripps Research Institute Molecular Screening Center, 2012)
Hit rate of the full screen: of about 2,200 compounds, about 1,500 (68%) were called active. The set was probably picked from earlier hits. These entries were drawn from the full list. Unmarked numbers belong to inactive results. Cut-off read from the data, not from the text of the source: active = inhibition above about 23%; inactive = the rest.

Target: Perilipin-5 (Homo sapiens) + 1-acylglycerol-3-phosphate O-acyltransferase ABHD5 (Homo sapiens) (UniProt Q00G26+Q8WTS1)
Sequence (Q00G26 whole entry, looked up): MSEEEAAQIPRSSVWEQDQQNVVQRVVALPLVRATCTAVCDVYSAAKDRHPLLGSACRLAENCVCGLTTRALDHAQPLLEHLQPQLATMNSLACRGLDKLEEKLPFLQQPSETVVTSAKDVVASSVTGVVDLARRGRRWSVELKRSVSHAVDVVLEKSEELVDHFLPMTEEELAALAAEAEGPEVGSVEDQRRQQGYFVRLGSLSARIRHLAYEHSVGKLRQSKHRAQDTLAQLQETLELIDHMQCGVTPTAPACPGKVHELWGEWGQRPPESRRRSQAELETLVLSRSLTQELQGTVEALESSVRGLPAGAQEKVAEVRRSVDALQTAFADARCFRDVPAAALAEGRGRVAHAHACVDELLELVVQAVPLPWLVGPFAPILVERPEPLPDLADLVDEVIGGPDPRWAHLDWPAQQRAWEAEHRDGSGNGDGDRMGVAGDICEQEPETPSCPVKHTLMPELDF
Sequence (Q8WTS1 whole entry, looked up): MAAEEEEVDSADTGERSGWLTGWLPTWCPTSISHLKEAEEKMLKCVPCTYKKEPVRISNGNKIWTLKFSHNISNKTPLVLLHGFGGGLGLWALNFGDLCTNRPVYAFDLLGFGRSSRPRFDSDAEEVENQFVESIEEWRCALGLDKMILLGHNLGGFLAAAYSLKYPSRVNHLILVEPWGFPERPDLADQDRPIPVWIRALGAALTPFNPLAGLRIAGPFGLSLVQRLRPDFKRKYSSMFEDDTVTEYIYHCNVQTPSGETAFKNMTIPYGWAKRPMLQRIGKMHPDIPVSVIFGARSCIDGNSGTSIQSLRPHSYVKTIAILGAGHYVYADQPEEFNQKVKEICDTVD
Test: ABHD5-PLIN5 interaction inhibitors, confirmation, biochemical, luminescence (AID 651612);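 note: 0% = DMSO vehicle wells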
Details: at 4 µM, stronger effect = higher value

Row | Structure (SMILES) | inhibition
1 | COc1ccc(CN2C(=O)NC(=O)/C(=C\c3ccc(OC)c(OC)c3OC)C2=O)cc1 | 36.5% (active)
2 | CCOC(=O)[C@]12Cc3ccccc3[C@H]1N(C1CCCCC1)C(=O)c1cc(OC)ccc12 | 23.3% (active)
3 | CN(C)CC1Oc2ccccc2OC1(O)c1ccccc1 (stereo not given) | 77.6% (active)
4 | CCc1nnc(NS(=O)(=O)c2ccc(N=Cc3c(O)n(-c4ccccc4)c(=O)[nH]c3=O)cc2)s1 | 7.03%
5 | Cc1cccc(N2C(=O)NC(=O)/C(=C\c3cnn(-c4ccccc4)c3)C2=O)c1 | 66.4% (active)
